The values below come from PubChem BioAssay AID651711 (Broad Institute, 2012).

“And” between values parts separate entries of the source, which are not always exact repeats. Identical values can stand only once. About 180 (0.051%) of roughly 350,000 compounds were called active.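 How the source made its calls: active means mean replicate inhibition above about 25%, with every replicate also reaching it (limit read from the data, passing the limit was not always enough); inconclusive means only one of those two criteria met; inactive means neither criterion met.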 The entries come from a sample that favours actives as a whole. The source holds several records for some structures; these can differ, active in one and inactive in another.

One may read the inhibition as the drop in the measured response relative to a control, in per cent.

The test deals with Protein disulfide-isomerase A6 (Homo sapiens) (UniProt Q15084). Nature of the test: ERp5 (PDIA6) reductase activity blockers – biochemical, turbidity, absorbance 650 nm, single point, primary screen (AID 651711). The note with it: ERp5 insulin aggregation, 90 min, at 9.99 µM, stronger effect = higher value.
Protein disulfide-isomerase A6 (Homo sapiens), sequence (Q15084 whole entry, looked up): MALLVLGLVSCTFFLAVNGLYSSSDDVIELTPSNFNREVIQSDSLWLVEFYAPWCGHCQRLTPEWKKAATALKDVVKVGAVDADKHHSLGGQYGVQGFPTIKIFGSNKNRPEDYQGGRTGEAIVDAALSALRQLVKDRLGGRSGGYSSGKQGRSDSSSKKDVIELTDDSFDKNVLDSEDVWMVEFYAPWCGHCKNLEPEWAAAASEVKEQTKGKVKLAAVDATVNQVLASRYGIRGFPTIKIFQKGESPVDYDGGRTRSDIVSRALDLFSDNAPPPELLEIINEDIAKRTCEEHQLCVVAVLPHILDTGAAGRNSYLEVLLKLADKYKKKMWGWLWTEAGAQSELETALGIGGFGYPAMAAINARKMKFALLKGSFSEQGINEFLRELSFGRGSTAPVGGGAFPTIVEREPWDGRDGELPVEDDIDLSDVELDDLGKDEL
For the compound `COc1ccc2c3c(n(C)c2c1)[C@@H](CO)N(CC1CC1)CC31CCN(C(=O)c2ccc3c(c2)OCO3)CC1`, the inhibition was -0.398% (inactive).
On to `Cc1cccc(S(=O)(=O)N(C)C[C@H]2OCc3cnnn3CCCC(=O)N([C@@H](C)CO)C[C@H]2C)c1`, for which the inhibition is -7.22% (inactive) and 27.4% (active).
The figure for `Cc1cccc(S(=O)(=O)N(C)C[C@@H]2OCc3cnnn3CCCC(=O)N([C@H](C)CO)C[C@@H]2C)c1` is -3.09% (inactive) and 0.225% (inactive) and -3.77% (inactive); for `C[C@@H]1CN([C@@H](C)CO)C(=O)Cc2cc(NS(=O)(=O)c3cccs3)ccc2O[C@H]1CN(C)S(=O)(=O)c1ccc(F)cc1` it is 18.7% (inactive).
The figure for `CCNC(=O)C[C@@H]1CC[C@@H]2[C@@H](COc3ccc(NC(C)=O)cc3C(=O)N2C)O1` is -7.17% (inactive); for `COc1ccc(-c2ccc([C@@H]3[C@@H](C#N)N(C(=O)C4CCCCC4)[C@H]3CO)cc2)cc1` it is -2.17% (inactive); for `COc1ccc2c3c(n(C)c2c1)[C@@H](CO)N(C(=O)CN1CCOCC1)CC31CN(C(=O)CC2CC2)C1` it is -0.576% (inactive).
`O=C(CN1CCOCC1)N[C@@H]1CC[C@@H](CCNC(=O)C2CCCCC2)O[C@@H]1CO`: the inhibition was 0.632% (inactive).
As to `CC(C)NC(=O)N1[C@H](C#N)[C@H](c2ccc(C#CC3CCCCC3)cc2)[C@H]1CO`, the inhibition was -0.752% (inactive).
The figure for `N#C[C@@H]1[C@H](c2ccccc2-c2ccccc2F)[C@@H](CO)N1C(=O)c1ccccn1` is -2.07% (inactive).
As for `CO[C@@H]1CN(C)C(=O)c2ccc(NC(=O)NC(C)C)cc2OC[C@@H](C)N(Cc2ccc(-c3ccccn3)cc2)C[C@H]1C`, the figure is -3.96% (inactive).
The figure for `CO[C@H]1CN(C)C(=O)c2ccc(NC(=O)C3CCC3)cc2OC[C@@H](C)N(Cc2ccccn2)C[C@H]1C` is -2.1% (inactive); for `COCCNC(=O)c1ccccc1NS(=O)(=O)c1ccc(C)c([N+](=O)[O-])c1` it is 32.3% (active); for `Cc1ccc(S(=O)(=O)NCC[C@@H]2CC[C@H](NC(=O)CC3CC3)[C@H](CO)O2)cc1` it is -0.231% (inactive).
Take `Cc1noc(C)c1NC(=O)N(C)C[C@@H]1Oc2ccc(NC(=O)C3CC3)cc2C(=O)N([C@H](C)CO)C[C@@H]1C`: the inhibition was 7.46% (inactive).
As for `C[C@H](CO)N1C[C@H](C)[C@@H](CN(C)CC2CC2)OCCCC[C@H](C)Oc2ccc(NC(=O)Nc3ccccc3)cc2C1=O`, the inhibition was 2.55% (inactive).
On to `CO[C@@H]1CC[C@@H]2CCOc3c(C#N)cccc3C(=O)N(C)C[C@@H](OC)[C@@H](C)C(=O)N(C)C[C@H]1O2`, for which the inhibition is 0.649% (inactive).
The figure for `COCC#Cc1ccc([C@@H]2[C@@H](CO)N3C(=O)CN(C(=O)C4CCCC4)C[C@@H]23)cc1` is 0.681% (inactive).
On to `Cc1cccc(-c2ccc([C@@H]3[C@H](CO)N4CCCCN(Cc5ccncc5)C[C@@H]34)cc2)c1`, for which the inhibition is 10.1% (inactive).
`CCC(=O)N1C[C@@H](O)COC[C@H]2O[C@H](CC(=O)NCC3CCCCC3)CC[C@@H]21`: the inhibition is -3.78% (inactive).
As for `C[C@@H]1CN([C@H](C)CO)C(=O)c2cc(NS(=O)(=O)c3ccc(F)cc3)ccc2O[C@@H]1CN(C)C(=O)Nc1cccc2ccccc12`, the figure is 13.7% (inactive).
The figure for `C[C@H]1CN([C@@H](C)CO)S(=O)(=O)c2ccc(C#CCN(C)C)cc2O[C@@H]1CN(C)Cc1ccc(F)cc1` is 3.33% (inactive).
The figure for `C[C@@H]1CN([C@@H](C)CO)C(=O)Cc2cc(NC(=O)C3CCCCC3)ccc2O[C@@H]1CN(C)Cc1ccc(C(=O)Nc2ccccc2N)cc1` is -3.91% (inactive); for `COc1ccc(S(=O)(=O)N(C)C[C@H]2Oc3ccc(NC(=O)C4CC4)cc3CC(=O)N([C@@H](C)CO)C[C@@H]2C)cc1` it is 2.88% (inactive); for `C[C@H](CO)N1C[C@H](C)[C@@H](CN(C)Cc2ccc(C(=O)O)cc2)Oc2ccc(NS(=O)(=O)c3cn(C)cn3)cc2CC1=O` it is -1.33% (inactive).
For `Cc1ccc(S(=O)(=O)N(C)C[C@@H]2OCc3ccccc3-c3c(n(C)c4ccccc34)C(=O)N([C@@H](C)CO)C[C@@H]2C)cc1`, the inhibition is 3.4% (inactive).
As for `O=C(N[C@@H]1CC[C@@H](CCn2cc(-c3ccccn3)nn2)O[C@@H]1CO)c1ccccc1`, the figure is -2.15% (inactive).
As for `C[C@@H]1CN([C@H](C)CO)S(=O)(=O)c2ccc(-c3ccncc3)cc2O[C@H]1CN(C)S(=O)(=O)c1ccccc1F`, the figure is -3.02% (inactive); as for `COc1ccc(CCN2C(=O)[C@@]3(Cc4ccccc42)c2ccccc2C(=O)N(Cc2ccccc2C(F)(F)F)[C@H]3c2ccc(CO)cc2)cc1`, 4.71% (inactive); as for `O=S(=O)(c1ccccc1)N1CCCCN2[C@@H](CO)[C@H](c3ccc(C#Cc4cccnc4)cc3)[C@@H]2C1`, -0.401% (inactive).
The figure for `C/C=C/c1ccc([C@@H]2[C@H](CO)N(C(=O)c3cnccn3)C23CN(C(C)=O)C3)cc1` is -4.61% (inactive).
Regarding `COc1ccccc1S(=O)(=O)N1C[C@@H](O)COC[C@H]2O[C@H](CC(=O)O)CC[C@@H]21`, the inhibition was -5.9% (inactive).
The figure for `CCCNC(=O)N1C[C@H](C)[C@@H](OC)CN(C)C(=O)c2ccc(NC(=O)CC)cc2OC[C@@H]1C` is 7.86% (inactive); for `CN(C)C(=O)C[C@@H]1C=C[C@H](NC(=O)Nc2cccc(F)c2)[C@H](CO)O1` it is 0.18% (inactive); for `COc1ccc(NC(=O)Nc2cccc3c2O[C@@H](CN(C)C(=O)NC(C)C)[C@H](C)CN([C@H](C)CO)C3=O)cc1` it is 1.64% (inactive).
As for `C[C@@H]1CN([C@@H](C)CO)C(=O)Cc2cc(NC(=O)CCN3CCOCC3)ccc2O[C@@H]1CN(C)C(=O)Nc1cccc2ccccc12`, the figure is 7.67% (inactive).
The figure for `COc1ccc(CN(C)C[C@H]2Oc3c(NC(=O)C4CCCCC4)cccc3C(=O)N([C@@H](C)CO)C[C@H]2C)cc1` is 4.09% (inactive).
On to `COc1ccccc1C#Cc1cnc2c(c1)C(=O)N([C@@H](C)CO)C[C@@H](C)[C@@H](CN(C)C(=O)CN(C)C)O2`, for which the inhibition is -1.98% (inactive).
With `COc1ccc(S(=O)(=O)N2CC[C@@H]3[C@H](CO)Nc4ccc(C#Cc5cccc(OC)c5)cc4[C@@H]32)cc1`, the inhibition was 4.05% (inactive).
Take `COC(=O)CNC(=O)c1ccccc1[N+](=O)[O-]`: the inhibition is -6.79% (inactive).
